A short description of assay [1]: Cytotoxicity counterscreen for inhibitors of SARS-CoV-2 cell entry (AID 1645845). Further: nearly all actives have a fitted effect of over 50% in size. Conditions: cell viability (SARS-CoV-2 entry assay cells); series mostly up to 57.1 µM. A digest of the protocol:
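After a 15 min room-temperature ATPLite 1step step, luminescence reflected ATP remaining in HEK293-ACE2 cells exposed to compound for 1 h plus 48 h at 37 C, with percent activity set by cell and no-cell controls.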
On the technique in general: Counterscreens check selectivity or assay interference.

Assay [2] is described as follows: Primary qHTS to identify inhibitors of SARS-CoV-2 cell entry (AID 1645846). Further: nearly all actives have a fitted effect of over 45% in size. Conditions: SARS-CoV-2 pseudovirus cell entry assay, luminescence; activity change, negative = inhibition: at 57.1 µM (top of the series) unless noted; series mostly up to 57.1 µM. A digest of the protocol: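 Data are normalized to wells receiving SARS-CoV-2-S pseudoparticles and those given bald particles. Entry signal was luciferase luminescence in stable hACE2 Expi293F cells, 48 hr post-infection, after 1 hr compound pretreatment.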

Where “and” joins values, the source holds several entries; their conditions need not be identical. Equal values may be shown once. Results filed as inconclusive are left out. Entries that show only a call come without a potency. Calls of active or inactive are those of the source. The call rests on the fitted dose curve.
Potency means the concentration at half of the fitted maximal effect.

For the molecule `N[C@H]1CN(c2c(F)cc3c(=O)c(C(=O)O)cn(C4C[C@@H]4F)c3c2Cl)CC12CC2` (some centres not stated), the Potency entry in assay [1] is “inactive”. Also, the activity change, negative = inhibition in assay [2] was -17.4%.
The matching figures for `CCN(CC)CCNC(C(=O)OCCC(C)C)c1ccccc1` (configuration not stated): “inactive” and -14.1%.
`CN1CCN(CCCN2c3ccccc3Sc3ccc(S(=O)(=O)N(C)C)cc32)CC1`: the Potency entry in assay [1] was “inactive”. Further, the Potency in assay [2] was 25.1 µM (active).
For `N[C@H](Cc1c[nH]c2ccccc12)C(=O)O` the same measures were “inactive” and “inactive”.
Consider `CN(C)C(=S)SC(=S)N(C)C`, for which the values for the Potency in assay [1] and in assay [2] were 3.55 µM (active) and 1 µM (active), respectively.
Consider `COc1ccc2c(c1OC)C(=O)O[C@@H]2[C@H]1c2c(cc3c(c2OC)OCO3)CCN1C`, for which the Potency result in assay [1] was “inactive”. Also, in assay [2], the activity change, negative = inhibition was -12.9%.
For the molecule `C[C@]12CC[C@@H]3c4ccc(O)cc4CC[C@H]3[C@@H]1C[C@@H](O)[C@@H]2O`, the Potency entry in assay [1] is “inactive”. In addition, the activity change, negative = inhibition in assay [2] is -20% and -12.5%.
With `CCOC(=O)NNc1nncc2ccccc12`, the Potency entry in assay [1] and in assay [2] was “inactive” each time.
`CCOC(=O)c1cccc(N)c1`: in assay [1], the Potency entry is “inactive”. For the same molecule, the activity change, negative = inhibition in assay [2] was -8.06%.
Consider `O=C(O)COC(=O)Cc1ccccc1Nc1c(Cl)cccc1Cl`, for which the Potency result in assay [1] and in assay [2] was “inactive” throughout.
As for `CC[N+](CC)(CC)CCOC(=O)C(C1CCCC1)C1CCCC1`, in assay [1], the Potency entry was “inactive”. The activity change, negative = inhibition in assay [2] is -6.21%.
Regarding `C[C@@H]1C[C@H]2[C@@H]3CCC4=CC(=O)C=C[C@]4(C)[C@@]3(F)[C@@H](O)C[C@]2(C)[C@H]1C(=O)CO`, the Potency result in assay [1] and in assay [2] was “inactive” each time.
For `O=C(O)CCc1nc(-c2ccccc2)c(-c2ccccc2)o1`, the Potency entry in assay [1] was “inactive”. Besides, in assay [2], the activity change, negative = inhibition was 2.68%.
The matching figures for `CCN1CCCC(OC(=O)C(c2ccccc2)c2ccccc2)C1` (configuration not stated): “inactive” and -0.255%.
`OCc1ccccc1O`: the Potency result in assay [1] and in assay [2] was “inactive” each time.
As for `CCN(CC)C(=O)Nc1ccc(OCC(O)CNC(C)(C)C)c(C(C)=O)c1` (configuration not stated), in assay [1], the Potency entry was “inactive”. The activity change, negative = inhibition in assay [2] is -2.7%.

The values are drawn from PubChem BioAssay (NCATS).
